Data as given in PubChem BioAssay (NCATS).
Results filed as inconclusive are left out. The source made the active and inactive calls. Unless noted, calls follow the shape of the full dose curve.

Experiments:
[1] = qHTS assay for measurement of the activity of small molecule inhibitors on Zika virus induced Caspase-3 activity in human astrocytoma cells (AID 1224859; active = well fitted inhibition curve with a large enough effect)
Procedure, shortened: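 Human SNB-19 astrocytoma cells in RPMI 1640 with 10% FBS receive compound one hour ahead of Zika virus at 2 FFU/cell. After 6 h infection, caspase-3/7 activity is detected by Caspase-Glo luminescence.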

[2] = Natriuretic polypeptide receptor (hNpr1) antagonism - Pilot counterscreen GloSensor control cell line (AID 1347045); also: potency is read from the fitted curve at half-maximal effect
Procedure, shortened: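 HEK293 cGMP GloSensor cells preloaded 2 h with 2% GloSensor reagent, then compound 30 min before baseline luminescence read. Stimulated with 50 uM sodium nitroprusside, 20 min at room temperature, then read again; counterscreen for Npr1 antagonism.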

[3] = molecular target: Atrial natriuretic peptide receptor 1 (Homo sapiens) (UniProt P16066); test: Natriuretic polypeptide receptor (hNpr1) antagonism - Pilot screen (AID 1347049);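 also: agonist-evoked cGMP luminescence read 20 min after hNppA addition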; also: potency is read from the fitted curve at half-maximal effect
Procedure, shortened: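 HEK293 cells expressing hNpr1 and GloSensor cGMP luciferase, 1500/well, loaded with 2% GloSensor reagent 2 h, compound 30 min at room temperature; luminescence read before and 20 min after 0.1 nM hNppA stimulation.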

[4] = molecular target: Atrial natriuretic peptide receptor 2 (Homo sapiens) (UniProt P20594); test: Natriuretic polypeptide receptor (hNpr2) antagonism - Pilot subtype selectivity assay (AID 1347050); also: potency is read from the fitted curve at half-maximal effect
Procedure, shortened: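 HEK293 cells expressing hNpr2 and a GloSensor cGMP luciferase sensor, 1500/well, preloaded 2 h with 2% GloSensor reagent, compound 30 min, then 1 nM hNppC for 20 min. Antagonism from luminescence after versus baseline pre-read; LOPAC in 1:5 titrations.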

[5] = NS1 protein of Zika virus - qHTS assay to identify small molecule inhibitors in human HEK 293 cells (AID 1347053; active = well fitted inhibition curve with a large enough effect; also: series mostly up to about 46 µM; nearly all actives have a fitted effect of over 55% in size)
Procedure, shortened: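 HEK 293 cells pretreated with compound for 1 h, then infected with ZIKV MR766 (MOI 0.5) for 24 h at 37 C. NS1 detected by TR-FRET with two anti-NS1 antibodies; normalized to uninfected (0%) and infected (100%) wells.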

[6] = molecular target: Tyrosine-protein phosphatase non-receptor type substrate 1 (Homo sapiens) + Leukocyte surface antigen CD47 (Homo sapiens) (UniProt P78324+Q08722); test: CD47-SIRPalpha protein protein interaction - LANCE assay qHTS validation (AID 1347057; active = well fitted curve in the direction sought with a large enough effect in the signal ratio, with a control signal flat, not every such curve was filed as active; the % refers to the signal ratio; also: potency is read from the fitted curve at half-maximal effect)
Procedure, shortened: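 First, His-tagged CD47 and Eu-labelled anti-His antibody met the compound for 30 min; next, site-specifically biotinylated SIRPalpha was added for 30 min; finally streptavidin-APC was added before reading the TR-FRET ratio.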

Measured: Potency

Sequence of Atrial natriuretic peptide receptor 2 (Homo sapiens) (P20594 whole entry, looked up): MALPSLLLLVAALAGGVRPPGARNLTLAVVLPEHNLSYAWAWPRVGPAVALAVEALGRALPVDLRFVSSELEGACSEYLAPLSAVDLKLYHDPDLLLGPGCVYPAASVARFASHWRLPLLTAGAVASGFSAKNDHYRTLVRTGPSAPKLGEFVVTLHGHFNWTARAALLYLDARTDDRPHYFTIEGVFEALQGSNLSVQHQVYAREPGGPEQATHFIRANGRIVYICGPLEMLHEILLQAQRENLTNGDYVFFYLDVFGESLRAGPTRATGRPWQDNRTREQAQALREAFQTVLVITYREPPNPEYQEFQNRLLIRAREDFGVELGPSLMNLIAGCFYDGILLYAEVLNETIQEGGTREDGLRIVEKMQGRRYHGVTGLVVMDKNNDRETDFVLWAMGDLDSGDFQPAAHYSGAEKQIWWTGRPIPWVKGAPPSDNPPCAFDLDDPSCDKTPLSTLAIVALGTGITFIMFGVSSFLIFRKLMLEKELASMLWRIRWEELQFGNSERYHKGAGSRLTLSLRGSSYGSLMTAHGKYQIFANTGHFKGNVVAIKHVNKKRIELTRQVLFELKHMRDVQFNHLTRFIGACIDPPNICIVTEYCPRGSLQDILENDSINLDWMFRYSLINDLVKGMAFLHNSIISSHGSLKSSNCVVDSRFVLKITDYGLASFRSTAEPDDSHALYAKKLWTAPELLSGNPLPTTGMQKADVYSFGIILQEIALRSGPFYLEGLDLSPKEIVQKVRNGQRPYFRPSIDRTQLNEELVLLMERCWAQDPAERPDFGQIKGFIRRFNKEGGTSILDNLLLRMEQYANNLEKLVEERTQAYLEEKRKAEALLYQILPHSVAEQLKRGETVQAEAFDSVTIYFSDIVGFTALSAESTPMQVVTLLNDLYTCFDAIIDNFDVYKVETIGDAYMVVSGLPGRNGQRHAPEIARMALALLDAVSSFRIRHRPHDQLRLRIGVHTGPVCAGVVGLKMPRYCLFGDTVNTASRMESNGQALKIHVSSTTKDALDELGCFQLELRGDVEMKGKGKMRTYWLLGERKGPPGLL
Sequence of Atrial natriuretic peptide receptor 1 (Homo sapiens) (P16066 whole entry, looked up): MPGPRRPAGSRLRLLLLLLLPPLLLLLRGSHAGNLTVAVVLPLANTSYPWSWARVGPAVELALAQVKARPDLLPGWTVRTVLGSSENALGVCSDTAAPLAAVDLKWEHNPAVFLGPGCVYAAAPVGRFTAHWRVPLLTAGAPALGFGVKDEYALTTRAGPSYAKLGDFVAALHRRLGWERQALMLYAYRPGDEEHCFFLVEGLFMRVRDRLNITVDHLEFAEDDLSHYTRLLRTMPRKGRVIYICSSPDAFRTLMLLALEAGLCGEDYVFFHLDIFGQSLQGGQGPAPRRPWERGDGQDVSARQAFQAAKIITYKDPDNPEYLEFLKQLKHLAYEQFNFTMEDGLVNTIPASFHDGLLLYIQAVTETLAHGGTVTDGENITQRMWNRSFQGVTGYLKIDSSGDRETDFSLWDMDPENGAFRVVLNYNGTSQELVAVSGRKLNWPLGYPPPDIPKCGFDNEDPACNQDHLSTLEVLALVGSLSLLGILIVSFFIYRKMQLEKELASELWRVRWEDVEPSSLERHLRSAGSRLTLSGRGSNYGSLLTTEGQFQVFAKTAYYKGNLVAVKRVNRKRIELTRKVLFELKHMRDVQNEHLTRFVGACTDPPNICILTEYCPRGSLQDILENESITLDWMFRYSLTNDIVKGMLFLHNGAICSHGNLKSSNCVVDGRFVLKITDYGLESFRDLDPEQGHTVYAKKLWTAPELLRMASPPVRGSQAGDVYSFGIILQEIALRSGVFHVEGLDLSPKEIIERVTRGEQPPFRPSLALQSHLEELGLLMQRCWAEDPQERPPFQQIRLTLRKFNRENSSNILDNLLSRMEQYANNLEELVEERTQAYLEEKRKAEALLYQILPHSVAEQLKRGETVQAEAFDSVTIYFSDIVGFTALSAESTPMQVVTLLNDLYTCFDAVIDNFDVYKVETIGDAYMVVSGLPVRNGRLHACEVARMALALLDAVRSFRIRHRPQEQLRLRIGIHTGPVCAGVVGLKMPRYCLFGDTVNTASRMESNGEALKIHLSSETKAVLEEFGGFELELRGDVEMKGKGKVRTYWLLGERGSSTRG
Sequence of Tyrosine-protein phosphatase non-receptor type substrate 1 (Homo sapiens) + Leukocyte surface antigen CD47 (Homo sapiens) (P78324 whole entry, looked up): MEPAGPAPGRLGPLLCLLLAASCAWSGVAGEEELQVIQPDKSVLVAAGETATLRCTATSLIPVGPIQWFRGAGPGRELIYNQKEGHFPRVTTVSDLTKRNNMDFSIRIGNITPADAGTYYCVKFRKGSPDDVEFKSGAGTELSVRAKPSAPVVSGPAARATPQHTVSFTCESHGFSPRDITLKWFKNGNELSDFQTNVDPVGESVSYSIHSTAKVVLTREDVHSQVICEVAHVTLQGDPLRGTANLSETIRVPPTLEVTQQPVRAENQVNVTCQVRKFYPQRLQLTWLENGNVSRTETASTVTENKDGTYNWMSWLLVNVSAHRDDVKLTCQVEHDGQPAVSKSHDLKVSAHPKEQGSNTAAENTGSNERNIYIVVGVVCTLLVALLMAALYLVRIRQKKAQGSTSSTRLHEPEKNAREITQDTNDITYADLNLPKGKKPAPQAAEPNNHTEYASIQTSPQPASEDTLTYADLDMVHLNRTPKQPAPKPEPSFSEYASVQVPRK
Sequence of Tyrosine-protein phosphatase non-receptor type substrate 1 (Homo sapiens) + Leukocyte surface antigen CD47 (Homo sapiens) (Q08722 whole entry, looked up): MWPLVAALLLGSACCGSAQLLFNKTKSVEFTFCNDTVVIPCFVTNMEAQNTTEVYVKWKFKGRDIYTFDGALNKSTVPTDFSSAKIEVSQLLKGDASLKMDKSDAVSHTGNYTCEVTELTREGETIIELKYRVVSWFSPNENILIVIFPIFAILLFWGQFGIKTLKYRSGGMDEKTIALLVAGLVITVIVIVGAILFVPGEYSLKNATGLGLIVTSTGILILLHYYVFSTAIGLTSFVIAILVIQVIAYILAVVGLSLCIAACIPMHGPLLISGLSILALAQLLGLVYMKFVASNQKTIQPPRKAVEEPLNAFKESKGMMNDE

CC(=O)NBr
inactive: all assays above

NCC(O)c1cc(O)c(O)cc1F (stereo not given)
inactive: all assays above

COc1ccc2c(c1)[C@@]13CCCC[C@H]1[C@@H](C2)NCC3
inactive: [1] | [2] | [3] | [4]

Clc1cc(I)cc(Cl)c1NC1=NCCN1
inactive: all assays above

CC(N)Cc1c[nH]c2ccc(O)cc12 (stereo not given)
inactive: all assays above

CN1CCc2cc(O)cc3c2[C@H]1Cc1ccc(O)c(O)c1-3
not listed: [6]
inactive: all other assays above

OCc1cnc[nH]1
inactive: all assays above

CCOC(=O)c1ncn2c1[C@@H]1CCCN1C(=O)c1cc(OC)ccc1-2
inactive: all assays above

C=CCN1CCc2cccc3c2[C@H]1Cc1ccc(O)c(O)c1-3
inactive: [1] | [3] | [4]

Cc1c2ccncc2c(C)c2c1[nH]c1ccccc12
inactive: [1] | [2] | [6]
active: [3] 10700 nM | [4] 5210 nM

CN1CCc2cccc(Cl)c2CC1
inactive: all assays above

NNC(N)=O
inactive: all assays above

CCn1cnc2c(Nc3cccc(Cl)c3)nc(N[C@@H]3CCCC[C@@H]3N)nc21
inactive: [1] | [2] | [3] | [6]

CC(C)(C)c1o[nH]c(=O)c1CC(N)C(=O)O (stereo not given)
inactive: all assays above

C[C@H](N)CN1CCc2ccc(Br)cc21
not listed: [3]
inactive: all other assays above

C[N+](C)(C)CC#CCOC(=O)Nc1cccc(Cl)c1
not listed: [3]
inactive: all other assays above

CCCCCCC(C)(C)c1ccc([C@@H]2C[C@H](O)CC[C@H]2CCCO)c(O)c1
inactive: [1] | [3] | [4]

CC(C)NP(=O)(NC(C)C)OP(=O)(NC(C)C)NC(C)C
inactive: all assays above

Cc1sc2ccccc2c1CC1=NCCN1
inactive: all assays above

NC(N)=Nc1ccc2[nH]c3c(c2c1)C[C@@]1(O)[C@H]2Cc4ccc(O)c5c4[C@@]1(CCN2CC1CC1)[C@H]3O5
inactive: [1] | [5] | [6]
active: [2] 6560 nM | [3] 19000 nM

CC(C)(C)c1cc(C=C(C#N)C#N)cc(C(C)(C)C)c1O
inactive: [1] | [6]
active: [2] 131 nM | [3] 301 nM | [4] 414 nM

CCCCCCCCCCCCCC(=O)O[C@@H]1[C@@H](C)[C@@]2(O)[C@@H](C=C(CO)C[C@@]3(O)C(=O)C(C)=C[C@@H]23)C2C(C)(C)[C@@]21OC(C)=O (stereo not given in full)
active: [4] 6.6 nM
inactive: [1] | [2] | [6]

NC(Cc1cc(O)c(O)cc1O)C(=O)O (stereo not given)
active: [6] 13100 nM
inactive: all other assays above

Cc1cc([C@@H]2CCCN2C)on1
inactive: all assays above

CCCN(CCC)C1Cc2cc(OC)c(OC)cc2C1
not listed: [3]
inactive: all other assays above

COc1ccc2[nH]c3c(c2c1)CCNC3
inactive: all assays above

NC(=O)c1ccc(OCC(O)CN2CC=C(c3ccc(F)cc3)CC2)cc1 (stereo not given)
inactive: all assays above

O=[N+]([O-])c1cc(O)c(O)c([N+](=O)[O-])c1
inactive: all assays above

O=[N+]([O-])/C=C/c1ccc2c(c1)OCO2
inactive: [1] | [6]
active: [2] 1470 nM | [3] 2390 nM | [4] 1470 nM

CCCn1c(=O)c2[nH]c(C3CCCC3)nc2n(CCCOC(=O)c2ccc(S(=O)(=O)F)cc2)c1=O
not listed: [3]
inactive: all other assays above

NCCc1c[nH]c2ccc(C(N)=O)cc12
inactive: all assays above
